From PubChem BioAssay AID743279 (National Center for Advancing Translational Sciences (NCATS), 2014) come the findings set out here.

Screen size: about 360,000 compounds; about 17,000 (4.7%) were called active. Another 5% or so got no clear call; they are omitted. The list comes from a sample in which actives are over-represented; it also holds similar structures and randomly drawn compounds. Values without a mark were called inactive. No stated cut-off is given here; in the data, active means activity change below about -50%; inconclusive means mostly about -30% to -49%; inactive means weaker than that.
On the % scale 0 is the no-effect control and ±100 the full control effect.

The assay is described as follows: qHTS for Inhibitors of Inflammasome Signaling: IL-1-beta AlphaLISA Primary Screen. The following applies: THP-1 LPS/ATP IL-1B secretion, 16 h; at 57.5 µM, stronger effect = lower value. Put shortly:
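THP-1 cells pretreated 1 hr with compounds (up to 57.5 uM final), then stimulated with LPS (250 ng/mL final) plus ATP (1.25 mM final); secreted IL-1B measured by AlphaLISA after 16 hr, decreased signal indicating inhibition.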
Background: qHTS replaces the single test concentration by a dilution series.
Regarding `CN(CC(=O)Nc1cccc(F)c1)C(=O)CC1CCCC1`, the activity change is 0.0851%. As to `COc1cccc(CNc2nc(C(F)(F)F)nc3ccccc23)c1`, the activity change was -81.4% (active). Next, `Nc1nnc(SCCN2C(=O)c3ccccc3S2(=O)=O)s1`: 10.6%; `CN(N)c1nc(N2CCCC2)nc(N2CCCC2)n1`: 3.61%. Next, `CC(O)(c1cccc(F)c1)c1nc(-c2ccc3c(c2)OCO3)cs1` (stereo not given): 16%; `O[C@@H]1C[C@H](c2ccccc2)N(Cc2cccs2)C[C@H]1n1cc(C2CC2)nn1`: -20.7%; `CN1OC[C@@H]2CN(C(=O)c3cccc4ccccc34)[C@H](c3ccc(N4CCCCC4)cc3)C[C@@H]21`: -28.3%.

As for `CC(=O)c1ccc(Nc2nc(C(N)c3ccccc3Cl)cs2)cc1` (stereo not given), the activity change was 49.4%. With `COc1ccc(C2Nc3ccccc3C(=O)N2c2ccc(F)cc2)cc1Cn1nnc2ccccc21` (stereo not given), the activity change was -12.7%. For the compound `COc1ccc(C(C)C)cc1-c1ccc2nncn2c1`, the activity change is 15.9%. Take `Cn1c(=O)c2c(ncn2CCc2ccccc2)n(C)c1=O`: the activity change was 26.6%. Turning to `O=C1N=C(N2CCOCC2)S/C1=C\C=C/c1ccccc1`, the activity change is -18%. As to `COc1ccc(-n2c(C)cc(C(=O)CN3C(=O)NC4(CCc5ccccc54)C3=O)c2C)cc1` (stereo not given), the activity change is -85.6% (active). On to `C/C(=N/NC(=O)CC(=O)N/N=C(\C)c1ccc([N+](=O)[O-])cc1)c1ccc([N+](=O)[O-])cc1`, for which the activity change is 26.9%. Regarding `CCC(C)NC(=O)c1ccc(N2CCC3(CC2)OCCO3)c([N+](=O)[O-])c1` (stereo not given), the activity change is 0.859%. Turning to `COC(=O)[C@@]1(Cc2ccc(F)cc2)[C@H]2c3cc(C(=O)N(C)C)n(CCc4c[nH]c5ccc(OC)cc45)c3C[C@H]2CN1C(=O)c1ccccc1`, the activity change was -25.7%. As to `Cc1ccccc1-n1c(SCC(=O)NCc2cccs2)nnc1-c1ccncc1`, the activity change is -2.89%. As for `CC(=O)OC1CCC2(C)C(=CCC3C4CC(=O)N(O)C(=O)C4(C)CCC32)C1` (stereo not given), the activity change is -9.48%. As to `CCc1cccc(C)c1N(C(=O)Cn1c(CO)nc2ccccc21)C(C)COC` (stereo not given), the activity change was -5.47%. For the compound `Cc1onc(C(=O)Nc2ccc3c(c2)OCO3)c1[N+](=O)[O-]`, the activity change is -7.05%. With `O=C(Cn1cc(C(F)(F)F)ccc1=O)Nc1ccc2c(c1)OCCO2`, the activity change was -6.35%. Next, `Cc1cccc(NC(=S)NCCN(C2CCCCC2)C2CCCC2)c1`: -63.3% (active); `CC1(C(=O)NS(=O)(=O)Cc2cccc(Cl)c2)CCN1C(=O)Cc1ccccc1` (stereo not given): 3.48%. In the case of `CCC1CCCCN1C(=S)NC(=O)c1ccco1` (stereo not given) it was -6.58%; in that of `CC(C)(C)c1ccc(/C=C/C(=O)NCCCn2ccnc2)cc1`, -13.5%; in that of `CC(=NNC(=S)N1CCCCCC1)c1ccccn1`, -106% (active). Regarding `CN(CC(=O)NC1CCN(Cc2ccccc2)CC1)S(=O)(=O)c1ccc(Cl)s1`, the activity change was -53.7% (active).

As for `CC(=O)C1=CCC(c2ccccc2)N(S(=O)(=O)c2ccc(C)cc2)C1` (stereo not given), the activity change is 0%. Turning to `CCCNC(=O)c1cc(C2CCCCN2C(=O)OC)on1` (stereo not given), the activity change was 0%. As to `CCN(CC(=O)NC1CCS(=O)(=O)C1)c1nc(-c2cccnc2)nc2ccccc12` (stereo not given), the activity change was -2.86%. In the case of `CCCOc1ccc(C(=O)C(CCC(CNCC)C(=O)c2ccc(OCCC)cc2)CNCC)cc1` (stereo not given) it was -94% (active); in that of `C/C(=N\Nc1nncc2ccccc12)c1ccc(Cl)c([N+](=O)[O-])c1`, -6.54%. For `CC(C(=O)NC1CCS(=O)(=O)C1)N1C(=O)/C(=C/c2ccc(Cl)cc2)SC1=S` (stereo not given), the activity change was -3.39%.

In the case of `C=CCn1c(SCC(=O)CC(=O)OCC)nc2cc(C(=O)N3CCC(C(N)=O)CC3)ccc2c1=O`, the activity change was -3.87%. Take `CC(Nc1nc(C(F)(F)F)nc2ccccc12)c1cccs1` (stereo not given): the activity change is -63.4% (active). Turning to `CCOCCCNC(=S)Nc1ccc2nc(N3CCN(CC)CC3)cc(C)c2c1`, the activity change is 46.7%.

`COc1ccc(-c2cc3c(c4c2ccn4C)C2CCC3C2)cn1` (stereo not given): the activity change is 0%. Turning to `CCN1CCN(c2sc(S(C)(=O)=O)nc2S(=O)(=O)c2ccc(Cl)cc2)CC1`, the activity change was -97.8% (active). Consider `O=c1[nH]c(CCl)nc2cc(-c3ccc(Cl)cc3)sc12`, for which the activity change was -93.8% (active). Take `Cc1ccc(-c2nc3ccc(Cl)cn3c2Cc2ccccc2)cc1`: the activity change was -3.47%. For `CSCCC(NC(=O)c1ccccc1)C(=O)N1CCN(Cc2ccc(Cl)cc2)CC1` (stereo not given), the activity change was -78.1% (active). Regarding `CC(C)(C)OC(=O)C[C@@H]1C/C=C\C[C@@H](CC(=O)N(CCO)Cc2ccccc2)C(=O)N[C@H](Cc2ccccc2)COC1=O`, the activity change is -12.5%. Regarding `CN(CCc1ccccc1)C(=O)c1cccc(NC(=O)Cc2cccc(NC(=O)C3CCCN(C(=O)C4CCC4)C3)c2)c1` (stereo not given), the activity change is -17.1%.

As to `O=C(CSc1cccc[n+]1[O-])c1ccc(-c2ccccc2)cc1`, the activity change is 31.4%. For the compound `O=C(OC12CC3CC(CC(C3)C1)C2)c1ccc(NCc2cc(O)ccc2O)cc1`, the activity change is -102% (active).

Regarding `C[C@@H]1CN([C@@H](C)CO)C(=O)CCCn2nncc2CO[C@H]1CN(C)C(=O)Nc1ccc(C(F)(F)F)cc1`, the activity change was -7.03%.

In the case of `Cc1cc(NC(=O)CCC(=O)N(c2cccc(F)c2)C(C(=O)NC2CCCC2)c2ccncc2)no1` (stereo not given), the activity change is 10.2%. With `CCCCOC(=O)NCN1C(=O)C2C3C=CC(C3)C2C1=O` (stereo not given), the activity change is 26.4%. Turning to `COCc1ccc(C(=O)N2CCc3c([nH]c4ccccc34)C2c2ccccn2)s1` (stereo not given), the activity change was -55.4% (active).

Take `O=C(OC1CC2CC1[C@H]1CCCCN1C2=O)N1CCOCC1` (stereo not given in full): the activity change is 7.59%. For the compound `O=C(NCC(O)c1ccc([N+](=O)[O-])cc1)C1CCCCC1` (stereo not given), the activity change was -13.9%. As for `O=C(Cc1ccccc1)Nc1cccc(NC(=O)c2ccccc2)c1`, the activity change is -19.5%. As to `COc1ccc(-c2cc3ncccc3cn2)cc1`, the activity change is 15.7%. In the case of `CCOC(=O)C1=C(CSc2nccn2C)NC(=O)NC1c1ccc(OC)cc1` (stereo not given) it was -4.23%; in that of `O=C1/C(=C/c2ccc(F)cc2)SC(=S)N1CCCC(=O)N1CCCCC1CCO` (stereo not given), -86.6% (active); in that of `O=C(N=C1SC2CS(=O)(=O)CC2N1Cc1ccccc1)c1ccccc1` (stereo not given), -24.4%. Consider `CC(=O)Nc1cc(-c2ccc(N3CCN(C)CC3)cc2)cn2c(-c3cccc(C(=O)N(C)C)c3)cnc12`, for which the activity change was -6.52%. Turning to `Cc1ccc(C)c(NC(=O)c2cc(-c3cc(C)cc(C)c3O)n[nH]2)c1`, the activity change is -93.5% (active). With `N#C/C(=C(/O)COC(=O)COc1ccc(Cl)cc1)c1nc2ccccc2[nH]1`, the activity change was -99.4% (active).

For the compound `COc1cc(NC(=O)Nc2ccc(C)cc2)cc([N+](=O)[O-])c1`, the activity change is -21%.

Turning to `COc1ccc(OCC(O)CN(C)C(=O)C(C)Oc2ccccc2)cc1` (stereo not given), the activity change was -1.85%. Next, `COc1cc([N+](=O)[O-])ccc1NC(=O)COC(=O)CCOc1ccc(C)cc1`: -81.7% (active); `Cc1cccc(N(CC(=O)N2CCCC2)S(C)(=O)=O)c1C`: 25%. As for `O=C1NC[C@H](CCCCN2C[C@H](Cc3ccc(O)cc3)N(CC3CCCCC3)C(=O)C2=O)N(CCc2ccccc2)C1=O`, the activity change is 4.81%.

On to `OCCCNc1nccc(-c2cc(Nc3cccc(Cl)c3)ncn2)n1`, for which the activity change was -1.28%. Turning to `COc1ccc(-c2oc(/N=C/N3CCCC3)c(C#N)c2-c2ccc(OC)cc2)cc1`, the activity change is -12.8%. On to `N=c1oc2ccccc2cc1C(=O)NCc1ccccc1`, for which the activity change is -22.4%.

As to `COCCCn1c(C(=O)NC2CCCCC2)cc2c(=O)n3cccc(C)c3nc21`, the activity change was -7.13%. On to `COc1ccc(CCNc2cc(N3CCN(C(=O)c4ccccc4OC)CC3)ccc2[N+](=O)[O-])cc1OC`, for which the activity change was 42.9%.

As to `OC[C@@H]1CN(Cc2ccncc2)C[C@H](n2cnc3c(N4CCN(c5ccccc5)CC4)ncnc32)O1`, the activity change was 3.63%. With `COC(=O)c1ccc(C2C(Oc3ccccc3C)C(=O)N2CCc2ccc(OC)c(OC)c2)cc1` (stereo not given), the activity change is -21.3%. For `CCCC/C=C/c1cccc2nncn12`, the activity change is 0%. Consider `O=C(Nc1ccccc1)Nc1ccccc1C(=O)NCc1ccco1`, for which the activity change was -56.9% (active). In the case of `CC(=O)c1cccc(-c2cnc3c(NC=O)cc(-c4ccc(N5CCN(C)CC5)cc4)cn23)c1` it was 108%; in that of `C=CCOc1ccc(Cl)cc1CNCCCN1CCOCC1`, -12.8%; in that of `CCOc1ccccc1NC(=O)Cn1ncc2ccc([N+](=O)[O-])cc21`, 10.8%. Take `COc1ccc(C(C(=O)Nc2c(C)cccc2C)N2CCN(c3ccc(C)cc3)CC2)cc1` (stereo not given): the activity change was -9.64%. Turning to `CCOc1cc(C(C(=O)NCC2CCCO2)N(C(=O)Cn2nnc3ccccc32)c2cccc(OC)c2)ccc1O` (stereo not given), the activity change is -7.04%. Regarding `COC(=O)CN1C(C)=Nc2ccc(Br)cc2C1c1ccccc1` (stereo not given), the activity change was -27.1%. As for `Nc1ccccc1Sc1cc(Cl)nnc1Cl`, the activity change is 4.28%. Take `NC(=O)CSc1nnc(-c2cccc(S(=O)(=O)N3CCOCC3)c2)o1`: the activity change is -7.22%. In the case of `CC(=O)c1c(C)[nH]c(C(=O)OCC(=O)Nc2c(C)n(C)n(-c3ccccc3)c2=O)c1C`, the activity change was 30.6%. `COc1cc(/C=C/C(=O)OCC(=O)Nc2cccc(Oc3ccccc3)c2)ccc1O`: the activity change was 15.2%. Take `NC(=O)C1CCN(C(=O)CC2C(=O)NCCN2Cc2cccc(Oc3ccccc3)c2)CC1` (stereo not given): the activity change is -6.56%.

As for `CC1(C(=O)NS(=O)(=O)c2ccccc2)CCN1C(=O)C1CCCCC1` (stereo not given), the activity change is 25.7%. Take `Cc1[nH]c2ccccc2c1C(=O)COC(=O)c1c(-c2ccccc2)noc1C`: the activity change was -59.9% (active). For `CC(C)[C@H](NC(=O)c1ccccc1F)C(=O)Nc1cccc(S(=O)(=O)N2CCOCC2)c1`, the activity change was 13.4%. Take `CCCCn1nnnc1NCc1cc(OC)c(OC)c(OC)c1`: the activity change is 25.2%. Next, `O=C(CCNC(=O)c1ccc(Cl)cc1)NC1CCCc2ccccc21` (stereo not given): 1.14%. On to `COC(=O)Cc1ccc(OC2(C)CCN(Cc3ccc4c(c3)OCCO4)C2)cc1` (stereo not given), for which the activity change was 12.5%.
